Results from PubChem BioAssay (NCATS).
Inconclusive results are not listed. Calls of active or inactive are those of the source. The call rests on the fitted dose curve; in most records, active means well fitted curve in the direction sought with a large enough effect; inconclusive means small, poorly fitted or top-dose-only effect, or another doubt; inactive means no such curve, though single readings can be large; an effect the other way counts as inactive or inconclusive.

What was measured:
[1] = biological target: DNA repair nuclease/redox regulator APEX1 (Homo sapiens) (UniProt P27695); assay: qHTS Validation Assay for Inhibitors of the Human Apurinic/apyrimidinic Endonuclease 1 (APE1) (AID 1705;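 further: TAMRA fluorescence gain over two minutes as APE1 cuts a quenched THF abasic duplex; series mostly up to about 57 µM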)
Description: Assay Provider: David M. Wilson, III, National Institute on Aging, NIH
Screening Center PI: Austin, C.P.
Screening Center: NIH Chemical Genomics Center [NCGC]
The apurinic/apyrimidinic endonuclease APE1 is the primary mammalian enzyme responsible for the removal of abasic (or AP) sites in DNA and functions centrally in the base excision DNA repair (BER) pathway. […] Thus, targeting APE1 could improve the efficacy of current treatment paradigms by promoting selective sensitization or protection of diseased and normal cells, respectively.
Inhibition of APE1 activity was screened by utilizing double-stranded short substrate containing tetrahydrofuran (THF) abasic site labeled with rhodamine-type fluorophore (TAMRA) at the 5'-end and with non-fluorescent Black Hole Quencher-2 (BHQ-2) at the opposing 3'-end. An increase in the fluorescence intensity due to incision of the abasic site by APE1 was used to measure the enzyme activity.
1. […]
Three uL of enzyme were dispensed to 1536-well Greiner black solid bottom plates. […] The plates were immediately transferred into ViewLux High-throughput CCD imager (Perkin-Elmer) in order to measure the reaction progress in kinetic mode (three reads every 60 seconds) using 525 nm excitation and 598 nm emission fluorescence protocol. The fluorescence intensity difference between the third and the first time points was used to compute reaction progress.

[2] = Counterscreen for APE1 Inhibitors: Fluorescent Dye Displacement Validation Assay (AID 1707)
In short: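 Thiazole Orange (250 nM) bound to 50 nM TAMRA-labelled dsDNA with tetrahydrofuran abasic site; displacement by DNA-binding compounds lowers fluorescence. Buffer 50 mM Tris-HCl pH 7.5, 50 mM NaCl, 2 mM MgCl2, 0.01% Tween-20; endpoint read at 480/540 nm.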

[3] = biological target: Endonuclease 4 (Escherichia coli (strain K12)) (UniProt P0A6C1); assay: Counterscreen for APE1 Inhibitors: qHTS Validation Assay for Inhibitors of Endonuclease IV (AID 1708)
In short: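 Enzymatic AP-site incision assay using a double-stranded THF substrate labelled with TAMRA and BHQ-2; released fluorescence signals activity. Enzyme 2 nM, substrate 50 nM, 15 min compound preincubation.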

[4] = qHTS for differential inhibitors of proliferation of Plasmodium falciparum line 7G8 (AID 1815);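 further: parasite growth measured after three days of incubation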
[5] = qHTS for differential inhibitors of proliferation of Plasmodium falciparum line GB4 (AID 1816);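 further: parasite growth measured after 72 h incubation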
[6] = qHTS for differential inhibitors of proliferation of Plasmodium falciparum line 3D7 (AID 1876);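 further: parasite growth measured after three days of culture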
[7] = qHTS for differential inhibitors of proliferation of Plasmodium falciparum line D10 (AID 1877);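 further: parasites grown with compound for 72 h before DNA staining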
[8] = qHTS for differential inhibitors of proliferation of Plasmodium falciparum line Dd2 (AID 1882);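 further: series mostly up to about 29 µM; compound exposure of 72 h on infected erythrocytes; nearly all actives have a fitted effect of over 65% in size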
In short: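 SYBR Green I DNA fluorescence read-out, ex 485/em 535 nm. Signals were normalized to 0.29 uM artemisinin and DMSO wells, then corrected using vehicle-only plates flanking each stack. Parasite growth ran 72 h in erythrocytes before lysis.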

[9] = qHTS for differential inhibitors of proliferation of Plasmodium falciparum line W2 (AID 1883);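 further: parasites grown with compound for 72 h before lysis and staining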
[10] = qHTS for differential inhibitors of proliferation of Plasmodium falciparum line HB3 (AID 1886);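 further: parasites grown with compound for 72 h before SYBR Green readout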

Measured: outcome

DNA repair nuclease/redox regulator APEX1 (Homo sapiens), sequence (P27695 whole entry, looked up): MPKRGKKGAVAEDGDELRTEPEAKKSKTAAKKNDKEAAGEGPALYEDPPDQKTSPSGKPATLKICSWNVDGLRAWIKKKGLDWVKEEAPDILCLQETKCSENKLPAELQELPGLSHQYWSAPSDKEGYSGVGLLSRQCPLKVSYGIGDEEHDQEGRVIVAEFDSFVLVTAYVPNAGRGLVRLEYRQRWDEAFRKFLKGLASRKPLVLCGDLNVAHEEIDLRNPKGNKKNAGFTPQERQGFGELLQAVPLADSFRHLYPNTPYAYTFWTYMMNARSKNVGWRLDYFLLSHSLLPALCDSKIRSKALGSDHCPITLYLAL

CN1C(C)(C)CCCC1(C)C
inactive: all assays above
